The values that follow come from publication PMC7862700, “An all-to-all approach to the identification of sequence-specific readers for epigenetic DNA modifications on cytosine”.

Holding throughout (test): DAPPL (digital affinity profiling via proximity ligation, sequencing); 10 mM Tris-HCl pH 7.5, 50 mM NaCl, 1 mM DTT, 4% glycerol, room temperature, 30 min; GST-TFs on glutathione beads, 16-mer random dsDNA library, 0.1% formaldehyde crosslink after washing; high values mean tight binding
Common to all, as to conditions: protein: recombinant; tags: N-terminal GST; dsDNA, one strand shown

Test [1] has as its target T1, FLI1 (Homo sapiens, UniProt Q01543 1-452).
T1 sequence: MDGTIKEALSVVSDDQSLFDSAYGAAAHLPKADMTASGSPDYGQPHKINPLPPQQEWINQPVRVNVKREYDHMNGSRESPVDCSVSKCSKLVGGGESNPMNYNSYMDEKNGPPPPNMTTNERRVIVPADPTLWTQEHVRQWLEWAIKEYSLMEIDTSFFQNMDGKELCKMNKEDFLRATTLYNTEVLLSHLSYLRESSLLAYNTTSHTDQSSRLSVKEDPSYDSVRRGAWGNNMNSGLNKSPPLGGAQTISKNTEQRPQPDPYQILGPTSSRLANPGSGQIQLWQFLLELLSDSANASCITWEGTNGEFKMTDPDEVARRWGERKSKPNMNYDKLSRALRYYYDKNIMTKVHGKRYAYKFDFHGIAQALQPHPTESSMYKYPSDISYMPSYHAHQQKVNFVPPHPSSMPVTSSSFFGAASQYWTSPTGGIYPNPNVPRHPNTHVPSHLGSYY
The method in brief:
(§1)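 Binding signal is defined as a hexamer's read frequency for one factor over its frequency for the tag-only sample. To obtain reads, GST-fused human transcription factors were expressed in yeast, captured on glutathione beads, barcoded with DNA and pooled with that sample. Pools met 200 nmole of a 16-mer random double-stranded DNA library in Tris/NaCl/DTT/glycerol buffer for 30 min at room temperature before washing, 0.1% formaldehyde crosslinking, proximity ligation (BsaI/T4 ligase, 1 h, 37 °C), PCR and Illumina NextSeq500 sequencing.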

In test [2] the target is T2, ELK1 (Homo sapiens, UniProt P19419 1-428).
T2 sequence: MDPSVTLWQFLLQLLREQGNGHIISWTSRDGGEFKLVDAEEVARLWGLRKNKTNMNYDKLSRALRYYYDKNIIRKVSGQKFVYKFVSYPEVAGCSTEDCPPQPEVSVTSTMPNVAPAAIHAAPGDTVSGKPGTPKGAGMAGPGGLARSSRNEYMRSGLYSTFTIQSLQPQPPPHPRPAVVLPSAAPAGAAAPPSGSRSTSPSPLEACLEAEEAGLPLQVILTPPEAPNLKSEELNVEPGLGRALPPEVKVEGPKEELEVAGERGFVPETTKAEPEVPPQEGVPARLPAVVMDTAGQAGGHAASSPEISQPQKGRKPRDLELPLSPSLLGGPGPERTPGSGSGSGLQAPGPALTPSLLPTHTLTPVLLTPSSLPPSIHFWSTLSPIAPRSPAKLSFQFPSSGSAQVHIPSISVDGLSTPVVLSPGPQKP
In a few lines:
as §1

In test [3] the target is T3, GABPA (Homo sapiens, UniProt Q06546 1-454).
T3 sequence: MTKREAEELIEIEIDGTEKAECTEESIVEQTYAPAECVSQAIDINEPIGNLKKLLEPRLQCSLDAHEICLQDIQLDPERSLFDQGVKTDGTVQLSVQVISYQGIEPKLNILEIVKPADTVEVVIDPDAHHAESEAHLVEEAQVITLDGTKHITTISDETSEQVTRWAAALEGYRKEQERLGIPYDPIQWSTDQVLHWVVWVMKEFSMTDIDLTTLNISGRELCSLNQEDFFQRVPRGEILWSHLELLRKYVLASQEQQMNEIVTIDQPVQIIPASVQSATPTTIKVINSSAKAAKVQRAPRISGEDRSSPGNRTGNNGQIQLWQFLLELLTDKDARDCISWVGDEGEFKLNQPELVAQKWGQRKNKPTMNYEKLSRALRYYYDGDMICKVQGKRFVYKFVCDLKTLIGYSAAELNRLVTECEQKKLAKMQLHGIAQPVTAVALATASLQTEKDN
The method in brief: as §1

In test [4] the target is T4, ERG (Homo sapiens, UniProt P11308 1-479).
T4 sequence: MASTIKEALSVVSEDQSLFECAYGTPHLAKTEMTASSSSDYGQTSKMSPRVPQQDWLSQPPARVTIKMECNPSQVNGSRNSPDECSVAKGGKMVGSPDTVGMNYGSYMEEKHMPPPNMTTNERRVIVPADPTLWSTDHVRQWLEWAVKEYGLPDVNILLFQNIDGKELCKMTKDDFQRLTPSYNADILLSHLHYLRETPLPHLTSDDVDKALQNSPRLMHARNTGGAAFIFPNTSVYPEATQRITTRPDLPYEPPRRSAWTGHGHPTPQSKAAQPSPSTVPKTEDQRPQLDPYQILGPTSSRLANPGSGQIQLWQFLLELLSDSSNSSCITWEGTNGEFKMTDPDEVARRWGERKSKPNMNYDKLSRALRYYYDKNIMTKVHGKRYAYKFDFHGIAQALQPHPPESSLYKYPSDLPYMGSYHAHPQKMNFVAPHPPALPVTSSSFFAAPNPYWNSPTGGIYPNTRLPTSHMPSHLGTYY
The method in brief:
as §1

For test [5], the target named is ELF1 (Homo sapiens, UniProt P32519 1-619). The method in brief: as §1
Sequence of ELF1 (P32519 whole entry): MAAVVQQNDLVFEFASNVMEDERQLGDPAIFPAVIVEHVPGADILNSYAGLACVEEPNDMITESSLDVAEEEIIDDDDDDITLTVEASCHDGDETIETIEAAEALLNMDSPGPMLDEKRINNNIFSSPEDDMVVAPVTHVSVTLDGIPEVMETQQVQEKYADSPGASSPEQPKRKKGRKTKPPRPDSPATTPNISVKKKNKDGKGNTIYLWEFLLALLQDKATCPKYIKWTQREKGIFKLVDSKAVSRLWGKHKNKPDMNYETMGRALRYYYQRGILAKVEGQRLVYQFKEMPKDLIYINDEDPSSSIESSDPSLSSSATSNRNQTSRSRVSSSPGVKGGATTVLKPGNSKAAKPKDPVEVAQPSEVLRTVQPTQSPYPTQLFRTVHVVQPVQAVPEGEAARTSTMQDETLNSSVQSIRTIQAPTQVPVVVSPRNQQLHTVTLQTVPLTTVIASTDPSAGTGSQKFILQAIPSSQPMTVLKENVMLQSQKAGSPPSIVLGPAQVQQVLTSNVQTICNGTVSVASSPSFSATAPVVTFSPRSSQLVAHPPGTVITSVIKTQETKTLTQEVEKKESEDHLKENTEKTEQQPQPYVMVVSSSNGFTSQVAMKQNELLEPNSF
Test [6] deals with T5, EHF (Homo sapiens, UniProt Q9NZC4 1-300).
T5 sequence: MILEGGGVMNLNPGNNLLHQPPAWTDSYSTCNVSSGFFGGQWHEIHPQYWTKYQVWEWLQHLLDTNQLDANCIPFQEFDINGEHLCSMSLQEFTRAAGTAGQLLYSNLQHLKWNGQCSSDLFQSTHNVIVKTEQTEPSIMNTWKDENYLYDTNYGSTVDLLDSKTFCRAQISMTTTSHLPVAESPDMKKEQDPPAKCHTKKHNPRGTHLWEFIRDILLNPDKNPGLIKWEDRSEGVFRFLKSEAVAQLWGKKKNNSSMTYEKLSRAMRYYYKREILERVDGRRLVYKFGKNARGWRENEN
The method in brief: as §1

Test [7] concerns the target SPI1 (Homo sapiens, UniProt P17947 1-270). The method in brief:
as §1

The target in test [8] is SPIB (Homo sapiens, UniProt Q01892 1-262). In a few lines:
as §1

For test [9], the target named is T6, ELK3 (Homo sapiens, UniProt P41970 1-407).
T6 sequence: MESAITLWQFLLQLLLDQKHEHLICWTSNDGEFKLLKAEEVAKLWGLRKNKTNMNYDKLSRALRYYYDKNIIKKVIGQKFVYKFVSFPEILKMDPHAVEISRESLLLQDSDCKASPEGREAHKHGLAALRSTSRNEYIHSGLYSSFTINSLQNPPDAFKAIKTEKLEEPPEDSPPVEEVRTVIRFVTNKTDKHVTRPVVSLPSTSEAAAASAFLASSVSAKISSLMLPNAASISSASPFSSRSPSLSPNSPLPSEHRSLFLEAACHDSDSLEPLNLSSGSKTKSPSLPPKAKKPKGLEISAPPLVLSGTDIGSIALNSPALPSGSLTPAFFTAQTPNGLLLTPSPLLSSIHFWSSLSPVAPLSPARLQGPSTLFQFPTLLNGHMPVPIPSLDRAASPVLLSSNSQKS
The method in brief: as §1

Sequence of SPIB (Q01892 whole entry): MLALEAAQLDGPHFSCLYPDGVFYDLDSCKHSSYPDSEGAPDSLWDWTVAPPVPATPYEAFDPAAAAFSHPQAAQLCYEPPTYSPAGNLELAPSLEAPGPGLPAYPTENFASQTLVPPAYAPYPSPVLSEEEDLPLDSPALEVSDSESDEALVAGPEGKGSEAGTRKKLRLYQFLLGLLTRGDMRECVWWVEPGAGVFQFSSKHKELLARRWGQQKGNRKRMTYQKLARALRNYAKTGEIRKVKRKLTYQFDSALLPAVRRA

As to CTGGCT, the binding signal in test [1] is 1.33 fold enrichment (6-mer frequency, TF over GST control); in test [2] it was 1.31 fold enrichment (6-mer frequency, TF over GST control); in [3], 1.37 fold enrichment (6-mer frequency, TF over GST control); in [4] it was 1.3 fold enrichment (6-mer frequency, TF over GST control); in test [5] it was 1.25 fold enrichment (6-mer frequency, TF over GST control); in [6] it was 1.26 fold enrichment (6-mer frequency, TF over GST control). Besides, the binding signal in test [7] is 1.18 fold enrichment (6-mer frequency, TF over GST control); in test [8], 1.22 fold enrichment (6-mer frequency, TF over GST control); in test [9], 1.12 fold enrichment (6-mer frequency, TF over GST control).
For the sequence CCCGAT, the binding signal was 1.29 fold enrichment (6-mer frequency, TF over GST control) in test [1]; 1.17 fold enrichment (6-mer frequency, TF over GST control) in test [2]; 1.1 fold enrichment (6-mer frequency, TF over GST control) in [3]; 1.14 fold enrichment (6-mer frequency, TF over GST control) in [4]; 1.16 fold enrichment (6-mer frequency, TF over GST control) in [5]; 1.22 fold enrichment (6-mer frequency, TF over GST control) in test [6]. The binding signal was 1.16 fold enrichment (6-mer frequency, TF over GST control) in test [7]; 1.26 fold enrichment (6-mer frequency, TF over GST control) in test [8]; 1.06 fold enrichment (6-mer frequency, TF over GST control) in test [9].
With AGCTAT, the binding signal in test [1] was 1.21 fold enrichment (6-mer frequency, TF over GST control); in test [2], 1.14 fold enrichment (6-mer frequency, TF over GST control); in [3], 1.23 fold enrichment (6-mer frequency, TF over GST control); in [4] it was 1.17 fold enrichment (6-mer frequency, TF over GST control); in [5], 1.16 fold enrichment (6-mer frequency, TF over GST control); in [6], 1.23 fold enrichment (6-mer frequency, TF over GST control). In addition, the binding signal is 1.15 fold enrichment (6-mer frequency, TF over GST control) in test [7]; 1.26 fold enrichment (6-mer frequency, TF over GST control) in [8]; 1.24 fold enrichment (6-mer frequency, TF over GST control) in test [9].
Consider CTAGGT, for which the binding signal in test [1] was 1.07 fold enrichment (6-mer frequency, TF over GST control); in [2], 1.13 fold enrichment (6-mer frequency, TF over GST control); in test [3], 1.05 fold enrichment (6-mer frequency, TF over GST control); in [4] it was 1.14 fold enrichment (6-mer frequency, TF over GST control); in [5], 1.2 fold enrichment (6-mer frequency, TF over GST control); in test [6], 1.09 fold enrichment (6-mer frequency, TF over GST control). Further, the binding signal is 1.05 fold enrichment (6-mer frequency, TF over GST control) in test [7]; 1.13 fold enrichment (6-mer frequency, TF over GST control) in test [8]; 1.13 fold enrichment (6-mer frequency, TF over GST control) in test [9].
For AACCCC, the binding signal in test [1] is 1.08 fold enrichment (6-mer frequency, TF over GST control); in [2], 1.17 fold enrichment (6-mer frequency, TF over GST control); in test [3], 1.1 fold enrichment (6-mer frequency, TF over GST control); in test [4], 1.17 fold enrichment (6-mer frequency, TF over GST control); in test [5] it was 1.16 fold enrichment (6-mer frequency, TF over GST control); in test [6] it was 1.21 fold enrichment (6-mer frequency, TF over GST control). In addition, the binding signal in test [7] was 1.12 fold enrichment (6-mer frequency, TF over GST control); in test [8], 1.18 fold enrichment (6-mer frequency, TF over GST control); in test [9], 1.14 fold enrichment (6-mer frequency, TF over GST control).
For the sequence GTGCTT, the binding signal is 1.21 fold enrichment (6-mer frequency, TF over GST control) in [1]; 1.36 fold enrichment (6-mer frequency, TF over GST control) in [2]; 1.3 fold enrichment (6-mer frequency, TF over GST control) in test [3]; 1.38 fold enrichment (6-mer frequency, TF over GST control) in test [4]; 1.2 fold enrichment (6-mer frequency, TF over GST control) in test [5]; 1.24 fold enrichment (6-mer frequency, TF over GST control) in test [6]. For the same sequence, the binding signal in test [7] was 1.33 fold enrichment (6-mer frequency, TF over GST control); in test [8] it was 1.24 fold enrichment (6-mer frequency, TF over GST control); in test [9] it was 1.4 fold enrichment (6-mer frequency, TF over GST control).
Turning to TTATCC, the binding signal in test [1] was 1.47 fold enrichment (6-mer frequency, TF over GST control); in [2], 1.39 fold enrichment (6-mer frequency, TF over GST control); in test [3], 1.37 fold enrichment (6-mer frequency, TF over GST control); in test [4] it was 1.43 fold enrichment (6-mer frequency, TF over GST control); in test [5], 1.31 fold enrichment (6-mer frequency, TF over GST control); in test [6], 1.52 fold enrichment (6-mer frequency, TF over GST control). Moreover, the binding signal is 1.41 fold enrichment (6-mer frequency, TF over GST control) in [7]; 1.54 fold enrichment (6-mer frequency, TF over GST control) in test [8]; 1.5 fold enrichment (6-mer frequency, TF over GST control) in test [9].
